# DT40 TDP1 CPT = DT40-hTDP1 cell growth loss with CPT; actives 12% (n = 420,000); chicken DT40 Tdp1-/-;hTDP1 cells + 20 nM CPT, ATP luminescence, 48 h; AID 686979; Potency, µM (series often up to 46.2 µM), for inactives: at the top dose activity change, negative = growth inhibition, most hits filed as inhibitors; also: potency is read from the fitted curve at half-maximal effect; nearly all actives have a fitted effect of over 55% in size
#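 Chicken DT40 Tdp1-/- cells stably complemented with human TDP1 were seeded at 400 cells/well in medium containing 20 nM camptothecin, exposed to pin-transferred compounds, and grown at 37 °C for at least 48 hr. Viability was read as ATP luminescence.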
# IL1B secr inh = inflammasome signaling inhibition, IL-1 beta readout; AID 743279; actives 4.7% (n = 360,000); THP-1 LPS/ATP IL-1B secretion, AlphaLISA, 16 h; active compounds read low; activity change, % at 57.5 µM; in the data active = activity change below about -50%; inconclusive = mostly about -30% to -49%
#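 THP-1 cells pretreated 1 hr with compounds (up to 57.5 uM final), then stimulated with LPS (250 ng/mL final) plus ATP (1.25 mM final); secreted IL-1B measured by AlphaLISA after 16 hr, decreased signal indicating inhibition.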
# ELG1 repair inh = blocks ELG1-dependent DNA repair in HEK293T cells; HEK293T ELG1-luciferase reporter, luminescence, 16 h; DNA damage induced by 5-fluorouridine; Potency, µM (top dose mostly 46.1 µM), without a hit: top-dose activity change, negative = inhibition, hits mostly inhibitors; actives 2.3% (n = 330,000); AID 504467; also: potency is read from the fitted curve at half-maximal effect; nearly all actives have a fitted effect of over 55% in size
#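 Reporter activity after DNA damage by 5-fluorouridine is monitored. Compound-treated cells incubate 16 hr at 37 °C, then ONE-Glo is added for 30 min before luminescence reading.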
# DT40 TDP1 no CPT = qHTS for Inhibitors of human tyrosyl-DNA phosphodiesterase 1 (TDP1): qHTS in cells in absence of CPT. actives 15% (n = 420,000). AID 686978, 2013. DT40 Tdp1-/- hTDP1 cells, no CPT, ATP luminescence, 48 h. Potency, µM (titrated, usually from 46.2 µM), inactives show at the highest dose activity change, negative = growth inhibition, usual class: inhibitors; also: potency is read from the fitted curve at half-maximal effect; nearly all actives have a fitted effect of over 55% in size
#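 Growth of hTDP1-complemented DT40 Tdp1-knockout cells is measured by ATP luminescence after at least 48 hr compound exposure at 37 °C, with DMSO substituting for the 20 nM CPT used in the parallel screen.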
# HT1080 IDH1KD tx = kills HT-1080 cells with IDH1 knockdown | HT-1080 IDH1 knockdown viability, ATP luminescence, 48 h | Potency, µM (series often up to 46.1 µM), for the others: at the top dose activity, negative = toxicity, most hits filed as cytotoxic | actives 2% (n = 360,000);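 also: potency is read from the fitted curve at half-maximal effect; 0% = DMSO wells and -100% = cell-free medium wells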
#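 CellTiter-Glo luminescence after 48 h compound exposure at 37 degrees C of IDH1-knockdown HT-1080 cells in 5% FBS RPMI. %Activity scaled between DMSO wells and cell-free media wells, with curves fitted and assigned curve classes.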
# HT1080NT lethal = kills 2HG-producing HT-1080-NT fibrosarcoma cells | HT-1080-NT fibrosarcoma viability, CellTiter-Glo ATP luminescence, 48 h | Potency, µM (titrated, usually from 46.1 µM), without a hit: at the top dose activity, negative = less viability, most hits filed as cytotoxic | actives 1.6% (n = 360,000) | AID 686970;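 also: NT is the 2HG producing partner of a matched IDH1 knockdown line; potency is read from the fitted curve at half-maximal effect; 0% = DMSO-treated cells and -100% = media-only wells without cells; nearly all actives have a fitted effect of over 55% in size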
#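 HT-1080-NT fibrosarcoma cells (2HG-overproducing), 750 cells/well in RPMI with 5% FBS, dosed after 2 h and incubated 48 h at 37C. CellTiter-Glo luminescence normalized to DMSO and no-cell wells; concentration-response curves fitted and classed.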
# Numbers without * were called inactive; ? = inconclusive; . = no result given; ! = not active in a repeat; [ ] = another dose, or the depositor's remark. Hits are enriched below; roughly 19% of the tested compounds scored in any of these assays. Unless noted, calls follow the shape of the dose curve; as a rule, active = well fitted curve in the direction sought with a large enough effect; inconclusive = small, poorly fitted or top-dose-only effect, or another doubt; inactive = no such curve, though single readings can be large; an effect the other way counts as inactive or inconclusive. Unless noted, % is scaled to controls: 0 for no effect and ±100 for the full control effect.
SMILES,DT40 TDP1 CPT,IL1B secr inh,ELG1 repair inh,DT40 TDP1 no CPT,HT1080 IDH1KD tx,HT1080NT lethal
COc1cc(CCc2ccccc2)c(C(=O)O)c(O)c1C/C=C(/C)CCC=C(C)C,?,35.2,?,16.4µM*,?,?
COc1ccc(C(=O)N/C(=C\c2cn(C)c3ccccc23)C(=O)NCCN2CCOCC2)cc1OC,-6.7%,-3.5,-0.1%,-6.3%,-0.4%,5.6%
c1ccc2c(c1)OCC(CNCC1COc3ccccc3O1)O2 (centres undefined),-8.5%,30.3,-7.3%,-0.1%,-1.0%,-7.3%
O=C1COc2ccccc2C(c2nc3ccccc3[nH]2)N1Cc1ccccc1 (centres undefined),?,11.7,.,16.4µM*,1.7%,-0.5%
CCOc1ccccc1NC(=S)N(CCCN1CCOCC1)Cc1cn(C)c2ccccc12,16.4µM*,-10.9,-24.0%,?,-7.9%,-4.8%
CCOc1ccc2nc(NC(=O)C3CCCN(S(=O)(=O)c4cccc5nonc45)C3)sc2c1 (centres undefined),?,-11.3,23.1µM*,16.4µM*,?,-3.3%
Cc1ccc(-c2csc(N(CCCN3CCOCC3)C(=O)c3ccco3)n2)cc1,?,-53.3*,?,20.6µM*,?,?
Clc1ccccc1-c1nnc(SCc2nc(-c3ccccc3)no2)n1-c1ccccc1,18.4µM*,.,.,7.31µM*,.,.
Cc1ccc(C(=O)Nc2nc3ccccc3n3nnnc23)cc1,-17.4%,7.0,?,-11.1%,11.0%,8.0%
CC(C)CC1COC(=O)N1 (centres undefined),?,-8.4,7.3%,-7.2%,12.4%,16.0%
COc1cc(OC)cc(-c2oc(=O)c3cc(OC)c(OC)cc3c2C(F)(F)F)c1,-1.7%,23.0,-19.7%,-4.7%,13.9%,-0.9%
CC(=O)OCC1(C)CN(c2ccccc2)N(C(=O)c2ccc(C(C)(C)C)cc2)C1=O (centres undefined),?,-1.7,-15.2%,?,?,?
COc1ccc(NS(=O)(=O)c2ccc3nc(COc4ccc(C#N)cc4)[nH]c3c2)cc1,-9.3%,?,?,?,-12.3%,-14.4%
Cc1cc(C)cc(NC(=O)c2sc3nc4n(c(=O)c3c2C)N=C(c2ccc(F)cc2)CS4)c1,-17.4%,.,.,-25.9%,.,.
COc1ccc(-c2c(-c3ccsc3)oc(=O)c3cc(OC)c(OC)cc23)cc1,?,39.8,?,?,9.1%,12.8%
CCOc1ccc2c(c1)c(=O)c(C(=O)c1ccc3c(c1)OCO3)cn2Cc1cccc(F)c1,?,.,.,23.1µM*,.,.
CCOC(=O)[C@]12CCCC=C1N(Cc1ccccc1)C(=O)[C@H](CC(=O)NCC13CC4CC(CC(C4)C1)C3)C2,?,-25.4,.,?,?,?
CCC(=O)N1CCCN(S(=O)(=O)c2ccc(C)cc2)C1c1ccc(OC)cc1 (centres undefined),-8.9%,15.8,4.9%,14.6µM*,5.4%,3.5%
CCC(C(=O)Nc1ccc(C(=O)O)cc1NC(=O)C(CC)c1ccccc1)c1ccccc1 (centres undefined),4.0%,-1.3,7.2%,-7.6%,-3.1%,-3.2%
CCN1CCc2[nH]c3ccccc3c2C1,-6.0%,-8.6,4.0%,-8.2%,-4.4%,6.1%
O=C(Cn1c(=O)oc2ccccc21)Nc1cccc(Cl)c1,?,-17.8,-1.1%,?,3.9%,8.3%
Cc1cccc(CN2C(=O)N/C(=C/c3cc(C)n(-c4cc(C)ccn4)c3C)C2=O)c1,?,-58.2*,?,23.1µM*,-10.5%,-11.3%
NC(Cc1ccccc1)c1csc(NC(=O)Nc2ccccc2Oc2ccccc2)n1 (centres undefined),-110.5%,?,.,20.6µM*,?,?
CC(C)C(=O)NC(=S)N(Cc1ccccc1)Cc1ccccc1,?,-16.6,-0.8%,16.4µM*,-3.6%,-0.7%
COc1ccc(C2c3cc(OC)c(OC)cc3CCN2C(=O)c2ccccc2)cc1OC (centres undefined),?,-9.8,6.51µM*,9.2µM*,-29.3%,-23.1%
SMILES,DT40 TDP1 CPT,IL1B secr inh,ELG1 repair inh,DT40 TDP1 no CPT,HT1080 IDH1KD tx,HT1080NT lethal
Cc1sc2ccccc2c1CNC[C@H]1O[C@@H](n2cnc3c(N)ncnc32)[C@H](O)[C@@H]1O,-9.3%,1.2,8.3%,-26.6%,-0.1%,5.9%
CCOC(=O)N1CCC(N(C(=O)Nc2ccc(Cl)c(Cl)c2)C(C)CC)CC1 (centres undefined),23.1µM*,-84.8*,?,10.3µM*,-25.3%,?
FC(F)(F)c1ccccc1-c1cc(N2CCNCC2)ncn1,4.3%,.,.,3.1%,.,.
CCCCOc1ccc(CNC(=O)c2cnc3sc(N4CCC(C)CC4)nn3c2=O)cc1,-9.5%,.,.,?,.,.
Cc1cc2nc(C(C)(C)C)c(Cc3ccccc3C(F)(F)F)n2c(C)c1Br,?,47.1,.,?,?,?
O=C(Nc1nnc([C@@H]2C[C@H](O)[C@@H](CO)O2)s1)c1cccc(Cl)c1,6.8%,8.5,.,0.4%,17.5%,17.9%
CCN(CC)C(=O)c1sc2c(c1C)c(=O)n(CCc1ccccc1)c(=O)n2Cc1ccc(C)cc1,20.6µM*,.,.,?,.,.
CCCn1c(=N)n(CC(O)c2ccc(C)cc2)c2ccccc21 (centres undefined),?,?,11.5%,23.1µM*,-12.2%,-11.4%
COc1ccccc1-c1ccnc(-n2ncc(C(=O)NC(c3cccnc3)C(F)(F)F)c2C)n1 (centres undefined),-5.4%[9.04 µM],.,.,?,.,.
COc1cccc(CN(C)C(=O)c2cnn(-c3ncc4c(n3)-c3ccccc3CCC4)c2C)c1,18.4µM*,.,.,23.1µM*,.,.
COc1cc(-c2cc(OC)c(O)c(OC)c2)cc(OC)c1O,16.4µM*,-23.7,.,9.2µM*,?,-16.0%
Cc1cc(C(=O)CSc2nc3ccccc3[nH]2)c(C)n1Cc1ccco1,8.2µM*,-18.3,?,5.8µM*,?,?
COc1cc(CC(=O)OCC(=O)Nc2cccc([N+](=O)[O-])c2)cc(OC)c1OC,-10.5%,19.2,-0.2%,-18.4%,13.1%,6.1%
CC(C)NC(=O)N1CCCC2(CCN(C(=O)c3cc(C(F)(F)F)cc(C(F)(F)F)c3)CC2)C1,-6.4%,.,.,?,.,.
COc1ccc(C(=O)Nc2ccc(Nc3ccccc3)cc2)cc1OC,-4.7%,-8.8,4.6%,12.3%,1.9%,-1.5%
O=C(Cc1ccc(-n2c(=O)[nH]c3ccsc3c2=O)cc1)N1CCN(c2ccc(Cl)cc2)CC1,?,-75.2*,?,?,-8.8%,-13.4%
CCOc1ccc(OCC)c(NC(=O)CSc2nc3c(c(=O)n(C)c(=O)n3C)n2C(C)C)c1,16.4µM*,-81.3*,11.6µM*,20.6µM*,4.1%[9.24 µM],-46.0%
O=c1[nH]c2cc3c(cc2cc1CN(CCc1ccccc1)C(=S)NCCCN1CCOCC1)OCCO3,?,-10.6,.,20.6µM*,9.9%,9.6%
COc1ccccc1C(=O)N1CCCCC1CCN1CCOCC1 (centres undefined),-18.5%,.,.,0.6%,.,.

# Screens as filed in PubChem.
